Screens deposited in PubChem BioAssay by The Scripps Research Institute Molecular Screening Center.
HTR5A ag = counter-screen for OPRM1-OPRD1 agonists: human HTR5A agonism. P47898. HTR5A agonist assay, luminescence, cell-based. activation, % at 9.3 µM. 340,000 compounds, 0.61% hits. AID 504692; in the data active = activation mostly above about 9.5%, no sharp cut-off; inactive = mostly below about 7.6%;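 note: 0% = cells with vehicle only and 100% = reference agonist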
MOR-DOR ag = agonists of human mu-delta opioid receptor heterodimerization; P35372+P41143; cells, OPRM1-OPRD1 heterodimerization, luminescence; activation, % at 9.3 µM; 340,000 compounds, 0.3% hits;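 note: 0% = vehicle-treated cells and 100% = reference agonist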
HTR5A inv ctr = counter-screen for OPRM1-OPRD1 inverse agonists: human HTR5A inverse agonism | inhibition, % at 9.3 µM | 340,000 compounds, 0.083% hits | HTR5A cell line, luminescence | P47898 | AID 504634; in the data active = inhibition mostly above about 23%, no sharp cut-off; inactive = mostly below about 18%;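 note: 0% = cells with DMSO and 100% = no-cell wells with DMSO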
MsrA inhibitor = inhibits bovine methionine sulfoxide reductase A; purified bovine MsrA, absorbance read-out; inhibition, % at 15.5 µM; 360,000 compounds, 0.75% hits; AID 651718; in the data active = inhibition above about 4.5%;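 note: 0% = vehicle wells with enzyme and 100% = reference inhibitor wells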
MOR-DOR inv ag = inverse agonists of human mu-delta opioid receptor heterodimerization | P35372+P41143 | cell-based MOR-DOR heterodimer luminescence, inverse agonism | inhibition, % at 9.3 µM | 340,000 compounds, 0.21% hits; in the data active = inhibition above about 22%, passing the limit was not always enough;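 note: 0% = cells with DMSO and 100% = wells without cells with DMSO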
MsrA act = activators of bovine methionine sulfoxide reductase A; purified bovine MsrA, absorbance read-out; activation, % at 10.6 µM; 360,000 compounds, 0.3% hits; in the data active = activation above about 7.5%;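 note: 0% = vehicle and 100% = reference activator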
OPRM1-D1 ag cf = OPRM1-OPRD1 heterodimer agonism, confirmation; 830 compounds, 45% hits; activation, % at 9.3 µM; cells, MOR-DOR heterodimerization, luminescence complementation; shares compounds with MOR-DOR ag; AID 504904;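 note: 0% = vehicle-treated cells and 100% = reference agonist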
HTR5A ag counter = counter-screen for OPRM1-OPRD1 agonists: human HTR5A agonism; shares compounds with MOR-DOR ag; HTR5A agonist counterscreen, cell luminescence; activation, % at 9.3 µM; 830 compounds, 8% hits; in the data active = activation above about 17%;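 note: 0% = vehicle-treated cells and 100% = reference agonist response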
* marks the source's active call; other numbers are inactive results; i = inactive; x = no result shown. Hits are enriched below; roughly 1.9% of the tested compounds scored in any of these assays. Cut-off read from the data, not from the text of the source, unless noted: active = activation above about 18%; inactive = the rest.

SMILES	HTR5A ag	MOR-DOR ag	HTR5A inv ctr	MsrA inhibitor	MOR-DOR inv ag	MsrA act	OPRM1-D1 ag cf	HTR5A ag counter
CCCCN(Cc1ccco1)C(=O)c1cc2c(=O)[nH]c3ccc(C)cc3c2s1	16*	20*	-47	2	-108	0	x	x
CCN(CC)S(=O)(=O)c1ccc(N=Nc2c(C)[nH]n(C(N)=S)c2=O)cc1	-5	-1	9	4.5*	7	-12	x	x
CC1(c2ccccc2)CC(C)(C)N2C(=O)C3(C(C#N)=C(N)Oc4cc(O)ccc43)c3cccc1c32 (stereo not given)	1	20*	-3	1	-106	-3	47*	4
Cc1ccc2sc(N(CCCN(C)C)C(=O)c3ccc(S(=O)(=O)N4CCc5ccccc5C4)cc3)nc2c1C	-5	21*	-11	0	-136	-5	0	1
CCSc1nnc(NC(=O)c2cc(-c3ccccc3O)n[nH]2)s1	1	32*	-15	0	-171	-7	10	1
C#CCN(C[C@H]1[C@H](OC(=O)Nc2cccs2)[C@H](OC(=O)Nc2cccs2)CN(C(=O)OC(C)C)N1C(=O)OC(C)C)S(=O)(=O)c1ccc(C)cc1	x	x	x	0	x	x	x	x
CCN(c1nc(N)c(C(=O)N=C(N)N)nc1Cl)C(C)C	2	51*	-11	0	-282	2	95*	-3
COc1ccc2c(Cl)c(-c3nnc(SCC(=O)c4ccccc4)n3C)sc2c1	1	325*	-19	1	i	0	372*	3
CCC(=O)NC(C)C(c1cccs1)N1CCN(c2ccccc2)CC1 (stereo not given)	-4	31*	16	-1	-177	-1	0	2
O=C(Oc1ccc(N2C(=O)CCC2=O)cc1)c1ccccc1Cl	3	-3	12	0	14	-3	x	x
O=C(Cn1c(-c2ccccc2)c[n+]2ccsc12)c1ccc(Br)cc1	4	171*	-12	-1	i	-1	3	-1
Cc1c(CN2CCC(n3nccc3NC(=O)C3CC3)CC2)[nH]c2ccccc12	7	45*	12	1	-242	-7	1	31*
O=C(NCCN1C(=O)S/C(=C\c2ccc(OC(F)F)cc2)C1=O)C1=COCCO1	1	2	-2	x	-16	-5	x	x
COc1ccc(/C=N/n2c(-c3ccco3)nc3ccccc3c2=O)cc1	1	41*	-23	0	-240	-7	-5	-4
OC1(c2ccc(F)cc2)CN(c2ccccc2)C2=[N+]1CCS2 (stereo not given)	0	-3	-9	0	13	-4	x	x
O=S(=O)(NC1CC1)c1ccc(S(=O)(=O)N2CCCC3(CCCCC3)C2)cc1	6	40*	-22	-1	-227	-2	32*	2
O=C(Nc1ccc([N+](=O)[O-])cn1)c1cccnc1	0	0	1	0	0	-5	x	x
CN(C)/C=C/C(=O)c1ccc(OCCN(C)c2ccccn2)cc1	2	20*	-8	1	-91	1	1	-3
CC(=O)Nc1ccc(C(=O)OCC(=O)c2ccc(S(=O)(=O)N3CCCCC3)cc2)cc1	-3	3	-8	-1	-18	-6	x	x
O=c1ccc2ccccc2c2ccccc12	x	x	x	1	x	-16	x	x
O=C(Nc1ccc(Cl)c(Cl)c1)N(CCCN1CCOCC1)Cc1cccs1	-2	27*	5	-1	-141	0	-5	-2
CCOC(=O)C1(CCCc2ccccc2)CCN(Cc2cn(CC)nc2C)CC1	0	315*	0	0	i	-8	20*	-1
COc1ccc(Cl)c(-c2cc(C(=O)Nc3ccc(F)cc3)[nH]n2)c1	x	x	x	0	x	-6	x	x
COc1ccc(-c2nc(CN3CCC(C(=O)NC4CCCC4)CC3)c(C)o2)cc1OC	0	110*	1	0	i	-3	18*	1
COc1ccc(NC(=O)CN2CCc3ccccc3C2)cc1S(=O)(=O)N1CCOCC1	3	51*	-16	0	-345	-1	3	8
SMILES	HTR5A ag	MOR-DOR ag	HTR5A inv ctr	MsrA inhibitor	MOR-DOR inv ag	MsrA act	OPRM1-D1 ag cf	HTR5A ag counter
O=C(Nc1ccc(C(=O)O)cc1)/C(=C\c1ccc2c(c1)OCO2)NC(=O)c1ccccc1	-5	-3	-12	4	13	-16	x	x
CCOC(=O)[C@]12CCC=C1N(Cc1ccc3c(c1)OCO3)C(=O)[C@H](CC(=O)NCCC(C)C)C2	x	x	x	-1	x	-1	x	x
COC(=O)N1C[C@@H]2Oc3nccnc3O[C@@H]2C[C@@H]1c1ccccc1Br	x	x	x	-1	x	x	x	x
Cc1ccccc1NC(=O)N(C)[C@H]1C[C@H]2c3[nH]c4c(-c5ccccc5)cccc4c3CCN2C(=O)[C@H]1[C@H](C)O	x	x	x	-1	x	x	x	x
CC(C)(C)OC(=O)N(Cc1ccccc1)Cc1cccc(OCc2cccc(NC(=O)c3ccccc3)c2)c1	-3	2	9	1	-11	0	x	x
CN(C)CCCN(C(=O)c1ccc(S(=O)(=O)N2CCc3ccccc3C2)cc1)c1nc2c(F)cc(F)cc2s1	-7	341*	17	x	i	-4	396*	0
O=[N+]([O-])c1ccc(Oc2cccnc2)c([N+](=O)[O-])c1	-1	0	6	4.5*	-2	0	x	x
CN(C)C(CNC(=O)NC1CCCCC1)c1cccnc1 (stereo not given)	1	158*	3	0	i	-2	148*	-2
c1ccc(CN2CCN(C(c3ccccc3)c3ccccc3)CC2)cc1	-3	26*	-15	0	-131	1	19*	-4
COc1cc2c(cc1OC)CN(C(=O)Nc1ccccc1)CC2	5	60*	-25	-1	-302	0	2	2
CCN1CCN(c2ccc([N+](=O)[O-])c(Sc3nc4ccccc4[nH]3)c2)CC1	-4	76*	10	1	-457	-6	69*	-3
CCOC(=O)[C@]12CCCC=C1N(CCC1=CCCCC1)C(=O)[C@H](CC(=O)NCc1cccc3ccccc13)C2	x	x	x	-1	x	x	x	x
COc1ccc(CNC[C@@H](CCCCN(C)Cc2ccc(OC)cc2)N2C[C@H](c3ccccc3)N(CCc3ccc(Cl)c(Cl)c3)C(=O)C2=O)cc1	21*	81*	-57	x	-473	1	127*	33*
O=C1OCc2cccc3cccc1c23	-1	0	-6	1	1	-12	x	x
CC(=O)NC(CC(=O)NCC(c1ccco1)N(C)C)c1ccccc1 (stereo not given)	4	195*	-43	-1	i	-13	226*	-1
Cc1cc(C)nc(N/N=C/c2ccccc2)n1	1	-1	-34	x	7	-5	x	x
CCOc1cc(N2CCOCC2)c(OCC)cc1NC(=O)COc1ccccc1[N+](=O)[O-]	-1	2	2	-1	-9	0	x	x
CN(C)C(CNC(=O)c1oc2ccccc2c1CSc1ncn[nH]1)c1ccco1 (stereo not given)	1	21*	-2	0	-111	-3	30*	3
